Laboratory results published in PubChem BioAssay (NCI).
The panel holds about 83,000 compounds, 20% with a hit somewhere; the sample as a whole holds those more often.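 Assay: single dose, 48 h. Readout: percent growth (0 = no net growth; negative = cell death). Active: <10.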 Values without a mark were called inactive. Activity calls are given as the source filed them.

System: HL-60(TB) leukemia
Assay: NCI-60 one-dose screen, 48 h (100 = growth as untreated, 0 = no growth, -100 = all killed)
Conditions: 10 µM unless noted

Row | Structure (SMILES) | growth
1 | COC1(OC)C2(Cl)CCC1(Cl)C(Cl)=C2Cl | 139%
2 | CC1(C)N=c2cc3c(cc2N1c1ccc(Cl)cc1)=Nc1ccccc1N3c1ccc(Cl)cc1 | -40.4% (active)
3 | CCN(CC)CCNc1ccc(CO)c2sc3ccccc3c(=O)c12 | 60.8%
4 | CCC(C)(C)c1ccc(OCCCCCCN2CCN(c3ccc(C)c(Cl)c3)CC2)cc1 | 84.5%
5 | CCOC(=O)NNc1nncc2ccccc12 | 103%
6 | C[n+]1c(/C=C/c2ccc([N+](=O)[O-])cc2)ccc2ccccc21 | 99.3%
7 | COC(=O)CNC(=O)[C@]12CCC(C)(C)C[C@H]1C1=CC[C@@H]3[C@@]4(C)Cc5c([nH]c6ccccc56)C(C)(C)[C@@H]4CC[C@@]3(C)[C@]1(C)CC2 | 76.9%
8 | COc1ccc(C2C=C(c3ccc(Cl)cc3)N=C3SC=CN32)c(Br)c1 (stereo not given) | 92.9%
9 | COc1ccc2[nH]c(O)c(N=NC(=O)c3oc4ccccc4c3C)c2c1 | 53.9%
10 | COc1ccc(C(=O)c2cc(OC)c(OC)c(OC)c2OC)cc1O | 25.2%
11 | Cc1nc2ccccc2c(C(=O)O)c1O | 186%
12 | C#CCOc1cccc(Nc2c(Cl)c(CCl)nc3ccc(Oc4ccccc4)cc23)c1 | 41.4%
13 | CN(C)CCCNC(=O)C(c1ccccc1)c1ccccc1 | 106%
14 | COc1cc(NC(C)CCCN)c2nc(C)ccc2c1Oc1ccc(F)cc1 (stereo not given) | 87.9%
15 | CN(C)c1ccc2c(c1)/C(=N/O)c1ccccc1-2 | 87.3%
16 | CC1C(=O)c2ccccc2CC1C(=O)O (stereo not given) | 99.7%
17 | COc1ccc(C2=CN3CC=CC3CC2=O)cc1 (stereo not given) | 106%
18 | c1cc2c(cc1-c1cnc3nonc3n1)OCO2 | 0.978% (active)
19 | C=CCOC(=O)C(=O)OCC=C | 68.7%
20 | COc1cc(/C=C\c2cc(OC)c(OC)c(OC)c2)cc(N)c1OC | 48.8%
21 | O=C1COc2ccccc2C(=O)N1CCCCNc1ccccc1 | -36.5% (active)
22 | O=C(/C(=C/c1cccc([N+](=O)[O-])c1)c1ccccc1)c1ccccc1 | 10.6%

Row | Structure (SMILES) | growth
23 | O=C(Nc1ccccc1)Nc1ccc2cc3ccc(NC(=O)Nc4ccccc4)cc3nc2c1 | 50.9%
24 | COc1cc(-c2ccc[nH]2)[nH]c1/C=C1\N=C(C)C(C(=O)NC(C)C)=C1C | 26.1%
25 | CCO/C=N/C1=C(C#N)C(c2ccc(F)cc2)c2sc3c(F)cccc3c2O1 (stereo not given) | 6.35% (active)
26 | COCCOc1ccc(-c2nc3ccc(-c4nc5ccc(N6CCN(C)CC6)cc5[nH]4)cc3[nH]2)cc1 | 3.73% (active)
27 | COc1ccc2c(c1)[n+](=O)c(C(=O)/C=C/c1cc(OC)c(OC)c(OC)c1)c(C)n2[O-] | 42.6%
28 | CCOC(=O)c1c(C)nc2c(c1N)C(=O)C(=O)N2Cc1ccc(OC)cc1 | 46.6%
29 | Cc1onc(-c2ccccc2Cl)c1C(=O)Cl | 104%
30 | CC1=C2C(=C[C@@](C)(CO)[C@@H]2OC(=O)N(C)CCN(C)C(=O)OC(C)(C)C)C(=O)[C@](C)(O)C12CC2 | 46.1%
31 | Cn1cc(CC2CC(=O)N(c3ccccc3)C2=O)sc1=NC(=O)c1ccccc1 (stereo not given) | 114%
32 | COc1ccc2nc3cc(Cl)ccc3c(N3CCN(c4nccc(Nc5ccccc5)n4)CC3)c2c1 | 73.8%
33 | Fc1cc2c(cc1Cl)N(c1ncnc3ccc(-c4cnc5cnccn45)cc13)CC2 | -7.92% (active)
34 | Cc1cc(N(CCNc2ccnc3cc(Cl)ccc23)Cc2ccc3c(c2)OCO3)nc(N2CCN(C)CC2)n1 | -57.8% (active)
35 | CC(=O)OCC1SC(OC(C)=O)C(NC(=O)/C=C/CCl)C(OC(C)=O)C1OC(C)=O (stereo not given) | 79.9%
36 | c1ccc2c(c1)nc(-n1ccnc1)c1nc3ccccc3n12 | 101%
37 | CC1=Nc2cnc(Nc3ccc(N4CCCCC4)cc3)nc2Nc2ccccc21 | 28.1%
38 | N#Cc1ccc([N+](=O)[O-])o1 | 108%
39 | O=C1CCC23OC(c4ccccc4N12)C(O)C(O)C3O (stereo not given) | 97%
40 | CCCCCCCC/C=C\CCCCCCCCOc1ccc(CC(=O)NCC[N+]2(C)CCCC2)cc1 | -31.6% (active)
41 | COc1ccc(-c2onc(N)c2-c2cc(OC)c3c(c2)OCO3)cc1 | -31.4% (active)
42 | CCCCCCn1c(-c2ccc(C(=O)O/N=C(\N)c3ccc4ccccc4c3)cc2)nc(-c2ccccc2)c1-c1ccccc1 | 2.97% (active)
43 | COc1cccc(CC(C)=C(c2ccc(OCCN3CCCCC3)cc2)c2ccc(OCCN3CCCCC3)cc2)c1 | -57.5% (active)
44 | Cc1ccc(C)c(-c2csc(Nc3ccc(C)c(C)c3)n2)c1 | 34.4%

Row | Structure (SMILES) | growth
45 | Cc1c(O)cc(-c2cnc(N/N=C/c3ccccc3)s2)c(O)c1C | 19.1%
46 | CCN1C(=O)N(CC)C2C1NN=c1s/c(=C\c3ccc(OC)cc3)c(=O)n12 (stereo not given) | -45.9% (active)
47 | COc1ccc(Oc2[nH]n(C3=Nc4ccccc4Sc4ccccc43)c(=O)c2C#N)cc1 | 112%
48 | COc1cnc2c(c1)C(=O)c1c-2n(CCCNC(C)C)c(=O)c2cc(F)ccc12 | -38.7% (active)
49 | O=C(NC1CCN(Cc2ccccc2)CC1)c1cc(-c2cccnc2)nc2ccc(Cl)cc12 | 73.9%
50 | CCN(CC)CCOc1ccc(C(=O)/C=C\c2ccc(Cl)cc2Cl)cc1 | -29.2% (active)
51 | COc1ccc(-c2nn(-c3cccc(NC(=O)Nc4cc(C(F)(F)F)cc(C(F)(F)F)c4)c3)cc2-c2ccncc2)cc1Cl | -25.4% (active)
52 | O=c1ccc2nc(-c3ccccn3)nn(-c3ccccc3)c-2c1 | 31.1%
53 | OC(c1ccccc1)(c1ccccc1)C(F)(F)F | 77.1%
54 | Cc1cc(=O)c2c(C)ccc(C)c2[nH]1 | 96.7%
55 | O=C(N/N=C/c1ccc(Cl)cc1Cl)c1ccc2nc(-c3ccc(Cl)cc3)[nH]c2c1 | 5.77% (active)
56 | Nc1nc2c(c3cnccc13)C(c1ccc(Cl)c(Cl)c1)Cc1cnccc1-2 (stereo not given) | -16.5% (active)
57 | Cc1cc(N2CCCCC2)cc(C)c1-c1csc(NC(=O)c2ccncc2)n1 | 21.8%
58 | OC(c1ccc(Cl)cc1)(c1ccc(Cl)cc1)C(O)(c1ccc(Cl)cc1)c1ccc(Cl)cc1 | 51.2%
59 | [2H]c1nc(=Nc2cc(NC(=O)C=C)c(N(C)CCN(C)C)cc2OC)[nH]c(-c2cn(C([2H])([2H])[2H])c3ccccc23)c1[2H] | -37.8% (active)
60 | N=C(N)c1ccc(-c2ccc(-c3ccc(Cl)c(Cl)c3)o2)cc1 | -45.5% (active)
61 | CCN(C(=O)CN1CCN(c2cc3c(cc2F)c(=O)c(C(=O)O)cn3CC)CC1)c1nc(-c2ccccc2)cs1 | -39.2% (active)
62 | Cc1cc(NCc2cc(Nc3ccnc4cc(Cl)ccc34)ccc2F)nc(N2CCN(C)CC2)n1 | -46.6% (active)
63 | O=C1CNCCN1 | 99.5%
64 | c1ccc2c[n+](Cc3ccc4ccccc4n3)ccc2c1 | 74.3%
65 | CC/C=C\C[C@H](F)C/C=C1/C(=O)C=C[C@@H]1C/C=C\CCCC(=O)OC | -33.1% (active)
66 | CCOC(=O)CC1CSC(c2cccc(Cl)c2)=N1 (stereo not given) | 98.8%

Row | Structure (SMILES) | growth
67 | COc1ccc(Br)c(/C=C2\SC(=Nc3ccc(O)cc3)NC2=O)c1 | 76.6%
68 | Cn1c2ccccc2c2c3c(c4c5cc(Br)ccc5n(C)c4c21)C(=O)N(O)C3=O | -33.2% (active)
69 | COc1cc2ncnc(Nc3ccc(Oc4ccnc(C)c4)c(C)c3)c2cc1NC(=O)CC1CCSS1 (stereo not given) | -45.8% (active)
70 | O=C1c2cc3c(cc2-c2c1c1cc(Cl)c(Cl)cc1c(=O)n2CCCn1ccnc1)OCO3 | -19.4% (active)
71 | CC(=O)OCC1OC(OC2=C(CC=C(Cl)Cl)C(=O)c3ccccc3C2=O)C(OC(C)=O)C(OC(C)=O)C1OC(C)=O (stereo not given) | 0.376% (active)
72 | CCOc1ccc(/C=C/C(=O)c2cccc(OCCCOc3cccc(C(=O)/C=C/c4ccc(OCC)cc4)c3)c2)cc1 | 56%
73 | CCC1=CCC[C@@]2(C)CCC[C@@]3(C)CCCC(C)(C)[C@]1([O-])[O+]32 | 107%
74 | C[n+]1ccccc1C[n+]1ccccc1 | 90.9%
75 | COc1cc(/C=C2\C(=O)Nc3ccccc32)cc(OC)c1O | 1.88% (active)
76 | Nc1nc(N)c2c(n1)NC(c1ccc(Cl)cc1)C1CCc3ccccc3C1=N2 (stereo not given) | 13.5%
77 | Cc1cc(-c2noc(C(F)(F)F)n2)ccc1N1CCN(c2cc(C(=O)N(C)C)no2)CC1 | 49.7%
78 | C/C=C/C1=CN2C(=O)c3cc(OC4OC(C)C(NC)C(C)(O)C4O)c(C)cc3N=C[C@@H]2C1 (stereo not given in full) | -4.41% (active)
79 | C[C@@H]1CC[C@@H]2[C@@H]1[C@H](OC(=O)/C=C/c1ccccc1)[C@]1(CCCOCCOCCOCCOC(=O)CCCC[C@@H]3SC[C@@H]4NC(=O)N[C@@H]43)C[C@@H](OC(=O)CO)[C@@]2(C)O1 | 98.1%
80 | CN(C)C[C@@H]1CCn2cc(c3ccccc32)C2=C(C(=O)NC2=O)c2cn(c3ccccc23)CCO1 | -23.5% (active)
81 | CCc1ccc2c(c1)N(CCO)C1=C(C(=O)OC1)C2c1ccccc1 (stereo not given) | 94.9%
82 | C=C(C)[C@@H]1CC[C@]2(C)[C@H](CC[C@@H]3[C@H]4[C@H]5OC[C@@]4(CCC5(C)C)CC[C@]32C)[C@@]1(C)CCCN | -4.66% (active)
83 | Cc1cn(C2CCCCO2)c(=O)nc1NO (stereo not given) | 102%
84 | COc1ccc2c(c1)O/C(=C\c1ccc([N+](=O)[O-])o1)C2=O | -17.7% (active)
85 | Cc1cccc(NC(=O)CSc2nc3ccc([N+](=O)[O-])cc3[nH]2)c1 | 86.1%
